Measurements: PubChem BioAssay AID504333 (National Center for Advancing Translational Sciences (NCATS), 2011)
Screen size: about 360,000 compounds; about 16,000 (4.4%) were called active. A call without a number means that no potency is given here. Another 9% or so got no clear call; they are omitted. Calls follow the shape of the dose curve; as a rule, active = well fitted inhibition curve with a large enough effect; inconclusive = small, poorly fitted or top-dose-only effect; inactive = no such curve, though single readings can be large or run the other way. The full list was thinned out, with actives kept by preference.

target: Bromodomain adjacent to zinc finger domain protein 2B (Homo sapiens) (UniProt Q9UIF8); assay: qHTS Assay for Inhibitors of BAZ2B; conditions: AlphaScreen BAZ2B-H3K14Ac peptide displacement; series mostly up to 114 µM; also: nearly all actives have a fitted effect of over 60% in size
Procedure, shortened: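 AlphaScreen displacement of biotin-H3(5-23)K14Ac peptide (50 nM final) from BAZ2B (50 nM final) in PBS pH 7.4, 0.01% Tween-20; complex preformed 30 min RT, then compounds (top 110 uM) 30 min RT, beads 20 min dark.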
Potency is read from the fitted curve at half-maximal effect.

Sequence of Bromodomain adjacent to zinc finger domain protein 2B (Homo sapiens) (Q9UIF8 whole entry, looked up, the tested form may be a part): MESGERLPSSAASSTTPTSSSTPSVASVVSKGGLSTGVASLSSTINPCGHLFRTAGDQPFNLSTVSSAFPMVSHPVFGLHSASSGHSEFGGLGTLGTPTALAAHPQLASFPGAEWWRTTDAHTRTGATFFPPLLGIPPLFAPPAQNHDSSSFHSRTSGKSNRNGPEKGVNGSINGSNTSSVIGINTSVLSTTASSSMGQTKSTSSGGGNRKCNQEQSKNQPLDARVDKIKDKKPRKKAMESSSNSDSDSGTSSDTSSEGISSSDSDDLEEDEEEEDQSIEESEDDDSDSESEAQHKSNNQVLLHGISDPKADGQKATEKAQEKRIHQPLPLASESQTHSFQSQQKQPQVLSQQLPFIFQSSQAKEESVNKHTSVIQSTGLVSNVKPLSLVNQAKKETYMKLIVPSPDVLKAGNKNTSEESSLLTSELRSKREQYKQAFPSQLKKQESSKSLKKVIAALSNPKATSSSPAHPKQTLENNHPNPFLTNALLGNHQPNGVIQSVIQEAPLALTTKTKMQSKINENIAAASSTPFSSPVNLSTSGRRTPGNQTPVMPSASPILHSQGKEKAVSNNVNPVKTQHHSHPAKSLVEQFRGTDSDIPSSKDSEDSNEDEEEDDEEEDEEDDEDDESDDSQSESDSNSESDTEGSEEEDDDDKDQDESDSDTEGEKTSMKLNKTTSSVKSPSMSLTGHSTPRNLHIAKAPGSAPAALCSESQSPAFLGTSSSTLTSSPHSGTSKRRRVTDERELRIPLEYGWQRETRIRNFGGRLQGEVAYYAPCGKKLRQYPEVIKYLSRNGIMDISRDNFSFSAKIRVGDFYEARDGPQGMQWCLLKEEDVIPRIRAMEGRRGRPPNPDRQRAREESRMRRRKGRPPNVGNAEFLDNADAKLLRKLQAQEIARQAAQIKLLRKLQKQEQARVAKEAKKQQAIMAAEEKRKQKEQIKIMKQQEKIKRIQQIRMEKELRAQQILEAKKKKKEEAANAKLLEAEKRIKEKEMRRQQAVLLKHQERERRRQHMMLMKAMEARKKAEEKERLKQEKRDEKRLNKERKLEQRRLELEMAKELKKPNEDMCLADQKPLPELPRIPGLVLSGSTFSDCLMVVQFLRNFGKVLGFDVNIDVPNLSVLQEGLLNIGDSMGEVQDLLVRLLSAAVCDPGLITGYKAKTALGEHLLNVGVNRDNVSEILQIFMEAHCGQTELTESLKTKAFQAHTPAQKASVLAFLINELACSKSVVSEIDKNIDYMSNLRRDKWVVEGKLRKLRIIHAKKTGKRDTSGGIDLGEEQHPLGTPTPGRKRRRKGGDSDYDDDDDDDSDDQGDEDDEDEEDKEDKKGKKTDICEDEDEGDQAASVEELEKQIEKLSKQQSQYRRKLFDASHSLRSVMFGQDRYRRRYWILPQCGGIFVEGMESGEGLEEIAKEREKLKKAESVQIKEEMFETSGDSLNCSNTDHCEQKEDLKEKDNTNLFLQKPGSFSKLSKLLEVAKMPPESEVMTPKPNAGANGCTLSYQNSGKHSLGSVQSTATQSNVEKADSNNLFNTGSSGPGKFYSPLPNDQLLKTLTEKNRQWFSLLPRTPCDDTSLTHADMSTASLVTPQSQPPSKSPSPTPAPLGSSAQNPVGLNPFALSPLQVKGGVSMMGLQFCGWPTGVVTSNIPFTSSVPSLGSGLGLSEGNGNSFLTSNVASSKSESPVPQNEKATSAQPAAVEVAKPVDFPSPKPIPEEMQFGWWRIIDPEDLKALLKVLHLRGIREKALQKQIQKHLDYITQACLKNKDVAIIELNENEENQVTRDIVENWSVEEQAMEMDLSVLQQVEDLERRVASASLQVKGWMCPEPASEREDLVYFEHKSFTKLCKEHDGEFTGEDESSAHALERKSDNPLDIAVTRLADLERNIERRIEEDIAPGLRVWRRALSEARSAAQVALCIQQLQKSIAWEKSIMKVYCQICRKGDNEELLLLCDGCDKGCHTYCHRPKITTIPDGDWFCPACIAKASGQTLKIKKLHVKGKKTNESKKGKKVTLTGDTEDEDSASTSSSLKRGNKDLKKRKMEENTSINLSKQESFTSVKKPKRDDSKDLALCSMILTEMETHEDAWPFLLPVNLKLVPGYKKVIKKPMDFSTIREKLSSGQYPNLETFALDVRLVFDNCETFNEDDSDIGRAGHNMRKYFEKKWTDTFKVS

Question: How did the Potency turn out when `Cc1ccc(CN2CCCC(C(=O)c3ccc4c(c3)OCO4)C2)cc1C` (stereo not given) was run?
Answer: The Potency was “inactive”.

Question: With `COc1ccccc1CN1CCN(C(=O)Cc2ccccc2)CC1` as the compound, how does the Potency read?
Answer: Its Potency is 50.1 µM (active).

Question: Which Potency does the source give for `COC(=O)C1=C(c2ccc(F)cc2OCc2ccccc2)C[C@@H]2CC[C@H]1N2C(=O)NCc1ccc(Cl)cc1` here?
Answer: Its Potency is “inactive”.

Question: Which Potency does the source give for `O=C(CCC(=O)N1C[C@H]2C[C@@H](C1)c1cccc(=O)n1C2)NCc1ccccc1C(F)(F)F` here?
Answer: Its Potency is “inactive”.

Question: Which Potency does the source give for `COc1cc(Cn2c(N)c(C(=O)NCc3ccco3)c3nc4ccccc4nc32)cc(OC)c1OC` here?
Answer: Its Potency is “inactive”.

Question: For `CN(C)S(=O)(=O)c1cc(C(=O)N2CCC(C(=O)O)(c3ccccc3)CC2)ccc1Cl`, which Potency is on record?
Answer: Its Potency is “inactive”.

Question: For `CN(C)C(=O)Oc1ccc(OCc2cccc[n+]2C)cc1`, which Potency is on record?
Answer: The Potency was “inactive”.

Question: How did the Potency turn out when `COc1ccccc1OC(=O)c1ccc(C)c(S(=O)(=O)N2CCOCC2)c1` was run?
Answer: The Potency was “inactive”.

Question: Which Potency does the source give for `COC(=O)C1=C(c2ccc(F)cc2F)C[C@@H]2CC[C@H]1N2C(=O)NC1CC1` here?
Answer: The Potency was “inactive”.

Question: With `O=C1NC(=O)N(Cc2ccco2)C(=O)/C1=C\c1cccn1CCOc1ccccc1` as the compound, how does the Potency read?
Answer: Its Potency is 28.2 µM (active).

Question: For `CN1CCN(Cc2ccccc2C(F)(F)F)CC1`, which Potency is on record?
Answer: Its Potency is “inactive”.

Question: `CCN(CC)c1ccc([N+](=O)[O-])c2cccnc12` was tested. Which Potency did it give?
Answer: The Potency was 28.2 µM (active).

Question: How did the Potency turn out when `CN(C)CC1Oc2ccccc2OC1(O)c1ccccc1` (stereo not given) was run?
Answer: The Potency was “inactive”.

Question: With `COc1ccc(CN2C(=O)NC(=O)/C(=C\c3ccc(OC)c(OC)c3OC)C2=O)cc1` as the compound, how does the Potency read?
Answer: Its Potency is “inactive”.

Question: For `Cc1cccc(N2C(=O)NC(=O)/C(=C\c3cnn(-c4ccccc4)c3)C2=O)c1`, which Potency is on record?
Answer: The Potency was “inactive”.

Question: For `c1ccc(CC2CCCCN2)cc1` (stereo not given), which Potency is on record?
Answer: Its Potency is “inactive”.

Question: `CN(C)c1ccc(/C=C2\CC3C4CC=C5CC(O)CCC5(C)C4CCC3(C)C2=O)cc1` (stereo not given) was tested. Which Potency did it give?
Answer: The Potency was “inactive”.

Question: How did the Potency turn out when `CCC(=NCc1ccco1)c1c(O)n(Cc2ccccc2)c(=O)[nH]c1=O` was run?
Answer: The Potency was 50.1 µM (active).

Question: How did the Potency turn out when `Cc1nn(-c2ccccc2)c(C)c1NC(=O)COC(=O)Cc1ccccc1` was run?
Answer: Its Potency is “inactive”.

Question: Which Potency does the source give for `CC(=O)Nc1ccc(C(=O)C(Cc2ccccc2)N(C)C)cc1` (stereo not given) here?
Answer: The Potency was “inactive”.

Question: `CCN(CC)C(=O)c1ccc(NC(=O)c2sccc2-c2ccccc2)cc1` was tested. Which Potency did it give?
Answer: Its Potency is “inactive”.

Question: With `Cc1ccc2c(c1)=C/C(=C\c1c(O)[nH]c(=O)[nH]c1=O)C(=O)N=2` as the compound, how does the Potency read?
Answer: Its Potency is “inactive”.

Question: How did the Potency turn out when `CCCCC(=O)N/N=C/c1c(O)n(CCC2=CCCCC2)c(=O)[nH]c1=O` was run?
Answer: The Potency was 79.4 µM (active).

Question: With `CC1CCC(N(C)C2CCN(C)CC2)CC1` (stereo not given) as the compound, how does the Potency read?
Answer: The Potency was “inactive”.

Question: `O=C(c1ccccc1[N+](=O)[O-])N1CCC2(CC1)OCCO2` was tested. Which Potency did it give?
Answer: The Potency was “inactive”.

Question: For `Cc1cc(C(=O)OCC(=O)Nc2c(F)cccc2F)c(C)n1C1CC1`, which Potency is on record?
Answer: The Potency was “inactive”.

Question: With `CC(C)n1c(=O)c(C=Nc2ccc(Br)cc2)c(O)n(Cc2ccco2)c1=O` as the compound, how does the Potency read?
Answer: The Potency was “inactive”.

Question: With `c1cc2c(cc1CCNC1CCCCCC1)OCO2` as the compound, how does the Potency read?
Answer: The Potency was 17.8 µM (active).

Question: Which Potency does the source give for `CCC1(C)CC(CCNCc2ccc(N(C)C)cc2)(c2ccc(F)cc2)CCO1` (stereo not given) here?
Answer: The Potency was 35.5 µM (active).

Question: `CN(C)c1ccc(NC(=O)CN2C3CCCC2CC(NC(=O)c2ccccc2)C3)cc1` (stereo not given) was tested. Which Potency did it give?
Answer: Its Potency is 70.8 µM (active).

Question: For `CCOc1ccc(-c2cc(C)[n+](CCN(CC)CC)c(-c3ccc(OCC)cc3)c2)cc1`, which Potency is on record?
Answer: Its Potency is “inactive”.

Question: `COC(=O)C1=C(c2ccc(F)cc2OCc2ccccc2)C[C@@H]2CC[C@H]1N2C(=O)NCc1ccc(OC)c(OC)c1` was tested. Which Potency did it give?
Answer: The Potency was “inactive”.

Question: How did the Potency turn out when `COc1cccc(N2C(=O)NC(=O)/C(=C\c3cn(C)c4ccccc34)C2=O)c1` was run?
Answer: The Potency was “inactive”.

Question: `CCCCC(=O)N/N=C/c1c(O)n(-c2ccccc2)c(=O)[nH]c1=O` was tested. Which Potency did it give?
Answer: The Potency was 50.1 µM (active).

Question: `CC(C)c1ccc(OCC(=O)N2CCCN(C)CC2)cc1` was tested. Which Potency did it give?
Answer: The Potency was “inactive”.

Question: With `COC(=O)C1=C(c2ccc(C(C)=O)cc2)C[C@@H]2CC[C@H]1N2C(=O)NCCNC(C)=O` as the compound, how does the Potency read?
Answer: Its Potency is “inactive”.

Question: Which Potency does the source give for `COC(=O)C1=C(c2ccc(F)cc2OCc2ccccc2)C[C@@H]2CC[C@H]1N2C(=O)NCc1ccc(C(C)(C)C)cc1` here?
Answer: Its Potency is “inactive”.

Question: How did the Potency turn out when `CN(C)C(=O)Oc1ccc2c(c1)O/C(=C\c1ccccc1)C2=O` was run?
Answer: The Potency was “inactive”.

Question: With `OC(CNC1CCCCC1)c1ccccc1` (stereo not given) as the compound, how does the Potency read?
Answer: The Potency was “inactive”.

Question: How did the Potency turn out when `Cc1ccc(C(C)C)c(OCC(=O)N2CCN(CC(=O)N3CCOCC3)CC2)c1` was run?
Answer: Its Potency is “inactive”.

Question: For `CNC(=O)O/N=C(\N)Cc1csc2ccc(Cl)cc12`, which Potency is on record?
Answer: The Potency was “inactive”.

Question: With `c1cc2c(cc1[C@H]1OC[C@H]3[C@@H]1CO[C@@H]3c1ccc3c(c1)OCO3)OCO2` as the compound, how does the Potency read?
Answer: Its Potency is “inactive”.

Question: `O=C(Nc1ccc(Cl)cc1C(=O)c1ccccc1)c1cc(Cl)cc(Cl)c1` was tested. Which Potency did it give?
Answer: Its Potency is “inactive”.

Question: Which Potency does the source give for `Cc1ccc(S(=O)(=O)N(C)c2ccc(C(=O)NCC3(N(C)C)CCCCC3)cc2)cc1` here?
Answer: Its Potency is “inactive”.

Question: Which Potency does the source give for `CCN1CCN(c2nc3c(c(=O)[nH]2)CCC3)CC1` here?
Answer: The Potency was “inactive”.
